Results: PubChem BioAssay (Tox21)
Records with an inconclusive call do not appear. Where a call stands in place of a potency, no number is given. Unmarked numbers belong to inactive results. Calls of active or inactive are those of the source. Unless noted, the call rests on the fitted dose curve; in most records, active means well fitted curve in the direction sought with a large enough effect in the repeat runs; inconclusive means weak or mixed curves; inactive means no such curve, though single readings can be large; an effect the other way counts as inactive or inconclusive.

Columns and labels:
[1] = qHTS assay to identify small molecule antagonists of the peroxisome proliferator-activated receptor delta (PPARd) signaling pathway - cell viability counter screen (AID 743213); further: nearly all actives have a fitted effect of over 50% in size; further: potency means the concentration at half of the fitted maximal effect
Method in brief: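 Luminescence from CellTiter-Glo, added after the bla read and incubated 30 min at room temperature, gives viability of HEK293H PPARd-bla cells exposed to compounds for 17 h at 37 C with 300 nM L165041.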

[2] = biological target: Bile acid receptor (Homo sapiens) (UniProt Q96RI1); experiment: qHTS assay to identify small molecule antagonists of the farnesoid-X-receptor (FXR) signaling pathway (AID 743217; active means well fitted inhibition curve with a large enough effect in the signal ratio in the repeat runs, not every such curve was filed as active; the % refers to the signal ratio)
Method in brief: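 Quantitative HTS, beta-lactamase reporter format: FXR-UAS-bla HEK 293T cells co-treated 16 h at 37 °C with compounds and 50 uM final chenodeoxycholic acid, then read by B/G FRET fluorescence.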

[3] = qHTS assay to identify small molecule agonists of the farnesoid-X-receptor (FXR) signaling pathway - cell viability counter screen (AID 743218); further: nearly all actives have a fitted effect of over 45% in size; further: potency means the concentration at half of the fitted maximal effect
Method in brief: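 Same-well cytotoxicity check on FXR-UAS-bla HEK 293T cells: 5 h attachment, 16 h compound at 37 C, CellTiter-Glo luminescence read at room temperature after 30 min.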

[4] = biological target: Bile acid receptor (Homo sapiens) (UniProt Q96RI1); experiment: qHTS assay to identify small molecule agonists of the farnesoid-X-receptor (FXR) signaling pathway (AID 743220; active means well fitted activation curve with a large enough effect in the signal ratio in the repeat runs, not every such curve was filed as active; the % refers to the signal ratio)
Method in brief: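 FXR-UAS-bla HEK 293T cells carrying a UAS-driven beta-lactamase reporter were plated for 5 h at 37C/5% CO2, then exposed to DMSO-dissolved Tox21 10K compounds for 16 h at 37C. A LiveBLAzer B/G FRET substrate was loaded for 2 h at room temperature before fluorescence reading.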

[5] = qHTS assay to identify small molecule antagonists of the farnesoid-X-receptor (FXR) signaling pathway - cell viability counter screen (AID 743221; active means well fitted cell-killing curve with a large enough effect in the repeat runs, not every such curve was filed as active; further: nearly all actives have a fitted effect of over 50% in size; further: potency means the concentration at half of the fitted maximal effect)
Method in brief: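 CellTiter-Glo, 30 min RT, luminescence; same wells as the LiveBLAzer FRET read. Cells: FXR-UAS-bla HEK 293T. Treatment: compound with chenodeoxycholic acid 50 uM final, 16 h at 37 C.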

[6] = biological target: Vitamin D3 receptor (Homo sapiens) (UniProt P11473); experiment: qHTS assay to identify small molecule antagonists of the vitamin D receptor (VDR) signaling pathway (AID 743223; active means well fitted inhibition curve with a large enough effect in the signal ratio in the repeat runs, not every such curve was filed as active; the % refers to the signal ratio)
Method in brief: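 After VDR-bla cells are plated and left 4 h at 37C, DMSO-dissolved compounds and 3 nM (final) calcitriol agonist are added. Incubation continues 16 h at 37C; FRET beta-lactamase substrate then develops 2 h at room temperature.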

[7] = qHTS assay to identify small molecule agonists of the vitamin D receptor (VDR) signaling pathway - cell viability counter screen (AID 743224); further: nearly all actives have a fitted effect of over 50% in size; further: potency means the concentration at half of the fitted maximal effect
Method in brief: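 Counter screen for cytotoxicity: VDR-bla cells at 2,000 cells/well, 16 h compound exposure, then CellTiter-Glo luminescence after the beta-lactamase measurement.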

[8] = biological target: Peroxisome proliferator-activated receptor delta (Homo sapiens) (UniProt Q03181); experiment: qHTS assay to identify small molecule antagonists of the peroxisome proliferator-activated receptor delta (PPARd) signaling pathway (AID 743215; active means well fitted inhibition curve with a large enough effect in the signal ratio in the repeat runs, not every such curve was filed as active; the % refers to the signal ratio;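 further: cells stimulated with agonist L165041 at 300 nM final during compound exposure; series mostly up to about 62 µM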)
Method in brief: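 Screen format: qHTS, antagonist mode. HEK293H PPARd-bla cells received compound and 300 nM L165041 (final), 17 h, 37 C. Beta-lactamase detected via FRET substrate fluorescence, 2 h, room temperature.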

[9] = biological target: Vitamin D3 receptor (Homo sapiens) (UniProt P11473); experiment: qHTS assay to identify small molecule agonists of the vitamin D receptor (VDR) signaling pathway (AID 743222; calls by dose curve)
Method in brief: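 Using LiveBLAzer B/G FRET detection, agonism was scored in VDR-bla cells exposed overnight (16 h, 37C) to DMSO-dissolved compounds; substrate incubation was 2 h at room temperature.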

Peroxisome proliferator-activated receptor delta (Homo sapiens), sequence (Q03181 whole entry, looked up): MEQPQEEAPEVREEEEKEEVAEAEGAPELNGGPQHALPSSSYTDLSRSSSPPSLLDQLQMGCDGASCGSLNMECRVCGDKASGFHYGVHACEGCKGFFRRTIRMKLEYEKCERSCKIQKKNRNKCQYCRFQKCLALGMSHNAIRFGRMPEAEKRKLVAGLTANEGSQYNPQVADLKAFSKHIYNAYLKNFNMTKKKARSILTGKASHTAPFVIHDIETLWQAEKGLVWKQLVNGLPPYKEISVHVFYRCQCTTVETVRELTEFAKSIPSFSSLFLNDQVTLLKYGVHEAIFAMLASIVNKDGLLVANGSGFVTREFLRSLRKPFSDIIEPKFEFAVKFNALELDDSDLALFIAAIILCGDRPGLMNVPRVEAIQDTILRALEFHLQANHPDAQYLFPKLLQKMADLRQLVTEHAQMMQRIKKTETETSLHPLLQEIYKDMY
Vitamin D3 receptor (Homo sapiens), sequence (P11473 whole entry, looked up): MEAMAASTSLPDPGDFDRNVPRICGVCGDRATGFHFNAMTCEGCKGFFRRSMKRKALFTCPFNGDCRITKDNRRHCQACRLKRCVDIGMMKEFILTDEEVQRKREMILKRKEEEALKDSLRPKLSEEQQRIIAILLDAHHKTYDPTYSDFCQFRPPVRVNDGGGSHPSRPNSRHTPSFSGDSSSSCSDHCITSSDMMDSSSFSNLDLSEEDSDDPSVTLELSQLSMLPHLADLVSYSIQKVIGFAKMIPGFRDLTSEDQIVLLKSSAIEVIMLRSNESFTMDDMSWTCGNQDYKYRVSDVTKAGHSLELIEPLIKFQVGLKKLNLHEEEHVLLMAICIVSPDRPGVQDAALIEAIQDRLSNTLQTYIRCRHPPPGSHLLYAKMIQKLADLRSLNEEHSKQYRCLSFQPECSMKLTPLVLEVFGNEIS
Bile acid receptor (Homo sapiens), sequence (Q96RI1 whole entry, looked up): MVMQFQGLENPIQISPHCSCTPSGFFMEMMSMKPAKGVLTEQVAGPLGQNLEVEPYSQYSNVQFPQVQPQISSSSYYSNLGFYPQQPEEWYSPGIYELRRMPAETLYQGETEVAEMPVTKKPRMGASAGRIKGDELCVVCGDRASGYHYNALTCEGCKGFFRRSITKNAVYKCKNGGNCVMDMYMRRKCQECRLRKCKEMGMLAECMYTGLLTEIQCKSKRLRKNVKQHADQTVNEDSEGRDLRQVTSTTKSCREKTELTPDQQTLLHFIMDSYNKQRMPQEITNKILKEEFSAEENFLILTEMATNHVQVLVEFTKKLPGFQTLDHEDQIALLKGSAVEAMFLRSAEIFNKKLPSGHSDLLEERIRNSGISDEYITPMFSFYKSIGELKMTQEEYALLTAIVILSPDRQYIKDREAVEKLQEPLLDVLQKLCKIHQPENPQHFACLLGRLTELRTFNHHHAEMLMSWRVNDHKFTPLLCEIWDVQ

| Compound | Potency [1] | outcome [2] | Potency [3] | Potency [4] | Potency [5] | outcome [6] | Potency [7] | Potency [8] | outcome [9] |
| --- | --- | --- | --- | --- | --- | --- | --- | --- | --- |
| CC(=O)Oc1cccc(O)c1 | inactive | inactive | inactive | inactive | inactive | inactive | inactive | – | – |
| O=S(=O)(Cl)c1c(Cl)cccc1Cl | inactive | – | inactive | – | inactive | – | inactive | inactive | – |
| O=C(O)CO | inactive | – | – | – | – | – | inactive | inactive | inactive |
| Nc1ccn([C@H]2CS[C@@H](CO)O2)c(=O)n1 | inactive | – | inactive | – | inactive | – | – | – | – |
| O=P(O)(O)Oc1ccccc1 | inactive | inactive | inactive | inactive | inactive | inactive | inactive | – | inactive |
| CC(C)c1ccc(C(=O)N=C(N)N)cc1S(C)(=O)=O | inactive | – | inactive | – | – | inactive | inactive | inactive | inactive |
| CCC1CCC(CCC(=O)O)C1 (configuration not stated) | inactive | inactive | inactive | inactive | inactive | inactive | inactive | – | – |
| O=C(O)c1ccc(O)cc1O | inactive | inactive | inactive | inactive | inactive | inactive | inactive | – | inactive |
| O=C(O)c1cccc(Oc2ccccc2)c1 | inactive | – | inactive | – | inactive | inactive | inactive | inactive | – |
| CCN(CC)c1cccc(O)c1 | inactive | – | inactive | – | – | – | inactive | inactive | – |
| O=C(Nc1ccc(C(=O)O)c(O)c1)c1ccccc1 | inactive | – | – | – | inactive | inactive | inactive | inactive | inactive |
| CC(C)c1ccc(C#N)cc1 | inactive | – | – | – | inactive | inactive | inactive | inactive | inactive |
| CN(C)CC/C=C1\c2ccccc2Sc2ccc(Cl)cc21 | 13.3 µM (active) | – | 23.7 µM (active) | – | – | – | – | inactive | inactive |
| CCCCCC | inactive | inactive | inactive | inactive | inactive | – | – | – | – |
| CN1CCCN(C(c2ccccc2)c2ccc(Cl)cc2)CC1 (configuration not stated) | 26.6 µM (active) | – | 29.8 µM (active) | inactive | 26.6 µM (active) | – | – | – | – |
| C=CCOC(=O)COCCC(C)C | inactive | – | – | – | – | – | inactive | inactive | – |
| CCCOC(=O)c1c(Cl)c(Cl)c(Cl)c(Cl)c1C(=O)OCCC | inactive | – | – | – | inactive | inactive | inactive | inactive | inactive |
| CO[C@@H]1[C@@H](OC)[C@H](C)[C@@](O)(CC(=O)O)O[C@H]1[C@H](C)[C@H]1O[C@@]2(CC[C@@](C)([C@H]3CC[C@@](C)([C@@H]4O[C@@H]([C@H]5O[C@](C)(O)[C@H](C)C[C@@H]5C)C[C@@H]4OC4C[C@H](OC)[C@@H](OC)[C@H](C)O4)O3)O2)C[C@H](O)[C@H]1C (some centres not stated) | 5.31 µM (active) | – | 9.44 µM (active) | inactive | 9.44 µM (active) | – | 5.96 µM (active) | – | – |
| O=C(O)c1cc(Cl)cc(Cl)c1O | inactive | – | – | – | – | inactive | – | inactive | inactive |
| O=C1NC(=O)c2cccc3cccc1c23 | inactive | inactive | – | inactive | – | inactive | inactive | – | inactive |
| COC(=O)Nc1nc2ccc(C(=O)C3CC3)cc2[nH]1 | inactive | – | inactive | – | inactive | – | inactive | inactive | – |
| O=C(Oc1ccccc1)c1ccc2ccccc2c1O | inactive | – | inactive | – | – | inactive | – | inactive | inactive |
| O[C@@H](CNC[C@H](O)[C@H]1CCc2cc(F)ccc2O1)[C@@H]1CCc2cc(F)ccc2O1 | 23.7 µM (active) | – | 13.3 µM (active) | inactive | 29.8 µM (active) | – | 21.1 µM (active) | – | – |
| CCCCCCCC(=O)Oc1c(Br)cc(C#N)cc1Br | – | – | – | inactive | inactive | inactive | – | – | inactive |
| Nc1nc(-c2ccc([N+](=O)[O-])cc2)cs1 | – | – | inactive | inactive | inactive | – | – | – | – |
| CC(C)(C)NCC(O)COc1cccc2c1C[C@H](O)[C@H](O)C2 (some centres not stated) | – | – | inactive | – | inactive | – | inactive | – | – |
| O=C(O)c1cccc(C[C@@H]2COc3ccc(OCc4nc5cc(F)ccc5s4)cc3[C@@H]2O)c1 | inactive | – | – | – | inactive | inactive | inactive | – | inactive |
| COc1ccc(-c2cc(=S)ss2)cc1 | inactive | – | inactive | – | inactive | inactive | inactive | – | – |
